GLD-1 RNA inh: GLD-1-TGE RNA interaction inhibition (C. elegans); Q17339; purified GLD-1 + fluorescein TGE RNA, fluorescence polarization; inhibition, % at 5.96 µM; 320,000 tested, 0.44% active; AID 2280;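 active = percent inhibition above a per-plate cutoff, the plate mean of test compounds plus 3 SD, cut at about 30% in these data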;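 also: 0% = DMSO wells with GLD-1 and probe and 100% = wells lacking GLD-1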
Target sequence (Q17339 whole entry, looked up): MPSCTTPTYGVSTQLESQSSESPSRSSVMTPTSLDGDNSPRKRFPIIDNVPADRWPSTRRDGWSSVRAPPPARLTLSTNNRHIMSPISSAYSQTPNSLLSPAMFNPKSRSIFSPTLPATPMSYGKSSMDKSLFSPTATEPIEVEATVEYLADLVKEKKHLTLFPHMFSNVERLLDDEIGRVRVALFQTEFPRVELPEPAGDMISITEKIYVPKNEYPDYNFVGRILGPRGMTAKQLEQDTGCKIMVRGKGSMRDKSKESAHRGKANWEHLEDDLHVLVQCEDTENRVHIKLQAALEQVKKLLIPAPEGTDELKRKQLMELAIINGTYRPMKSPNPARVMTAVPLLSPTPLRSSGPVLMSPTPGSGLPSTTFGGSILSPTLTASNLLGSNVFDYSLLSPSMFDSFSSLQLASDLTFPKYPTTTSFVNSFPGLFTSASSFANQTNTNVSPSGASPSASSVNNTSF
E coli Lon inh: inhibits E. coli Lon protease. purified E. coli Lon protease, fluorescence polarization. inhibition, % at 7.94 µM. 360,000 tested, 0.42% active; in the data active = inhibition above about 13%, passing the limit was not always enough;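 also: 0% = enzyme with probe and DMSO and 100% = no enzyme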
MEX-5 binding: C. elegans MEX-5 TCR-2 RNA binding activity; Q9XUB2; MEX-5/FITC-TCR2 RNA binding, fluorescence polarization; stronger effect = lower value; activity score (negative = inhibition of binding), % at 10 µM; 300,000 tested, 0.38% active;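 active = inhibition past about -25% in most replicates, and total fluorescence under double the plate's negative control median, limit read from the data; inconclusive = replicates evenly split on the limit, or fluorescence at least double controls; inactive = too little inhibition in most replicates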;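 also: 0% = DMSO and -100% = 5 µM competing unlabeled TCR2 RNA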
Bcl-xL primary: inhibitors of human Bcl-xL; 320,000 tested, 0.7% active; inhibition, % at 10.9 µM; GST-Bcl-xL / FITC-Bim BH3 peptide fluorescence polarization;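 active = inhibition above the mean of all tested compounds plus 3 SD, cutoff set per campaign, cut at about 30% in these data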;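 also: 0% = DMSO wells and 100% = unlabeled Bim-BH3 peptide competitor; inhibitors lower millipolarization by displacing the labeled peptide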
EBV gp42 inh: inhibitors of Epstein-Barr virus glycoprotein 42; Q1HVG2; Fluorescence polarization binding assay, mP read-out; inhibition, % (tested at 21.74 µM); 220,000 tested, 0.42% active; AID 1085; in the data active = inhibition above about 50%
Active calls of the source: *; i = inactive; ? = inconclusive; . = not tested or not shown. Only some compounds are listed: those with a hit (about 1.3% of all), similar ones and a draw of the others.

SMILES | GLD-1 RNA inh | E coli Lon inh | MEX-5 binding | Bcl-xL primary | EBV gp42 inh
Cc1ccc(C)c(SCC(=O)Nc2cc(C)nn2-c2ccc(F)cc2)c1 | . | . | . | . | -33
O=C(O)CSc1cn(Cc2ccccc2)c2ccccc12 | 1 | 5 | 1 | 0 | .
C#CCN(C[C@H]1[C@H](OC(=O)NCc2ccccc2F)[C@H](OC(=O)NCc2ccccc2F)C[C@H]2C(=O)N(c3ccccc3)C(=O)[C@@H]12)S(=O)(=O)c1ccc(C)cc1 | . | -2 | . | . | .
O=C(NCCc1ccccc1F)C1CCCN1S(=O)(=O)c1ccc2ccccc2c1 (configuration not stated) | 2 | 0 | 2 | 40* | -5
O=C1CSC(=S)N1N1C(=O)c2cccc([N+](=O)[O-])c2C1=O | 5 | . | -28* | 19 | -3
CCC(=O)Nc1ccc2nc3c(=O)[nH]c(=S)[nH]c3nc2c1 | 16 | 10 | -46* | 61* | .
O=C(OCCN1C(=O)c2cccc3c(N4CCOCC4)ccc(c23)C1=O)c1ccc(Cl)cc1Cl | 73* | -50 | ? | 39* | 144*
FC(F)Oc1ccc(NC(=S)NCc2ccccc2)cc1 | 2 | -2 | 0 | 11 | -19
O=S(=O)([N-]c1nc2ccccc2nc1-[n+]1ccccc1)c1ccccc1 | 0 | 12 | 1 | 0 | -18
Cn1nnnc1SCC(=O)Nc1ccccc1N1CCCCC1 | -2 | -3 | 1 | -3 | 140*
O=C(COC(=O)/C=C/c1cccc(Br)c1)Nc1ccc(Cl)cn1 | . | 0 | . | . | .
CCc1ccc2nc3sc(C(=O)N4CCc5ccccc54)c(N)c3cc2c1 | 5 | . | 1 | 6 | 159*
O=C(OCCN1C(=O)c2cccc3c(N4CCOCC4)ccc(c23)C1=O)c1cccc(Cl)c1 | 81* | . | ? | 41* | 152*
O=C(CSc1nnc(-c2ccccc2F)n1C1CC1)N1CCCC1 | . | 2 | . | . | .
N=C1/C(=C\c2coc3ccc(O)cc3c2=O)C(=O)N=C2SC=CN12 | 55* | -233 | ? | 61* | 33
CCOC(=O)C1=NNC(C(=O)c2ccc(Cl)cc2)C1c1ccc(OC)cc1 (configuration not stated) | 7 | 0 | 2 | 8 | 82*
Nc1nc2ncc(C(=O)c3cc(Cl)cc(Cl)c3O)cc2s1 | -6 | -3 | -14 | 32* | 32
C/C(=C\COc1ccc2ccc(=O)oc2c1)CC[C@@H](O)C(C)(C)O | 5 | 0 | . | 160* | .
O=S(=O)(NNC(=S)Nc1ccc(S(=O)(=O)Nc2ncccn2)cc1)c1ccc(Br)cc1 | 0 | 12 | -99* | 2 | .
Cc1cc(C(=O)Nc2ccccc2)c2ccccc2n1 | -6 | -5 | -3 | 0 | .
Cc1cc(C)n(Cc2ccc(C(=O)O)cc2)n1 | 4 | -5 | 0 | 4 | -23
COc1ccc(Cn2cc3c(-c4ccc(F)cc4)nnc-3c3cc(OC)c(OC)cc32)cc1 | 0 | -14 | . | 47* | -41
C=CCNC(=S)Nc1cc(Cl)ccc1OC | 4 | 2 | -40* | 5 | -13
CCOC(=O)C1=C(CSc2nc3c(cc2C#N)CN(C)CC3)OC(N)=C(C#N)C1c1ccc(Cl)cc1 (configuration not stated) | 33* | -20 | 1 | 40* | -15
NC(=O)COC(=O)C1c2ccccc2Oc2ccccc21 | 0 | 8 | -2 | 7 | .
SMILES | GLD-1 RNA inh | E coli Lon inh | MEX-5 binding | Bcl-xL primary | EBV gp42 inh
CC(C)c1ccc(/C=C/C(=O)N2CCCCCC2)cc1 | -11 | 0 | -4 | 2 | 2
C=CCCC(=O)N1C[C@H]2CON(C)[C@H]2C[C@H]1c1ccc(Br)cc1 | . | -13 | . | . | .
O=C(NCc1ccco1)c1ccc(COc2ccccc2[N+](=O)[O-])o1 | -1 | -16 | 0 | 0 | .
CC(Cc1ccc(O)c(O)c1)C(C)Cc1ccc(O)c(O)c1 (configuration not stated) | 15 | . | -36* | 31* | .
O=C(NCCC(=O)N1CCCC1)c1ccccc1Cl | 1 | -2 | 1 | -1 | .
ONc1cccnc1-n1nc(C(F)(F)F)cc1C(F)(F)F | 22 | . | -4 | 38* | 6
COc1ccc(C(=O)NCCn2ccc3ccccc32)cc1OC | 2 | 0 | -1 | 0 | -11
Nc1nc(O)c(N=Nc2ccc(S(N)(=O)=O)cc2)c(=O)[nH]1 | . | . | 1 | . | .
O=C1OCCC1Sc1nc2cc(Cl)ccc2s1 (configuration not stated) | -4 | 1 | 0 | -3 | -10
CC1(O)C(=O)C=C2C=C(C3CC3)OC=C2C1=O (configuration not stated) | 23 | . | -60* | 21 | .
Cc1cc(-c2ccccc2)c(C#N)c(=S)[nH]1 | 3 | -12 | 0 | 5 | 83*
O=C(NNC(=O)C1CCC1)c1ccc(F)cc1 | . | 6 | . | . | .
COC(=O)N/N=C/c1cc(Cl)cc(Cl)c1OCc1ccc(F)cc1 | -1 | 1 | 2 | -5 | -5
COC(=O)CCN1CCC2CC1c1cc(Cl)ccc12 (configuration not stated) | . | 5 | . | . | .
CC1CC1C(=O)Nc1nc(-c2cccs2)c(-c2cccs2)s1 (configuration not stated) | 5 | -4 | 1 | 3 | -12
NC1=NC(=O)C2(COC(c3ccncc3)OC2)S1 (configuration not stated) | 0 | 2 | -1 | 0 | -11
Cc1cccc(/N=C/c2sc3ccccc3c2O)n1 | -61 | -46 | -1 | -46 | -18
NNC(=O)c1snnc1-c1ccccc1 | -1 | 0 | -1 | 2 | -24
CSc1ccccc1OCc1cc(C(=O)N2CCN3CCCC3C2)no1 (configuration not stated) | 6 | 14 | 1 | 7 | .
O=C1S/C(=C\c2ccc(O)c([N+](=O)[O-])c2)C(=O)N1c1ccccc1Cl | 1 | 4 | -4 | 4 | 4
O=C(O)c1cccc(-n2cccc2/C=C2/NC(=O)N(c3ccc(Cl)cc3)C2=O)c1 | . | -12 | . | . | 95*
COc1ccc(C2CC(c3ccccc3)n3nc(NC(=O)c4cccs4)nc3N2)cc1 (configuration not stated) | 5 | 1 | 1 | 6 | 69*
Cc1cc(=O)cc(C)n1-c1ccc(Br)cc1 | 88* | 17 | 2 | -4 | 5
CCC(C)(C)NC(=O)c1cc(S(=O)(=O)N2CCCCC2)ccc1N1CCOCC1 | 6 | 1 | -1 | 5 | -11
N#CCC(N)=C(C#N)C#N | 15 | -2 | -38* | 21 | -2
CCOC(=O)N1CCN(c2nc3ccccc3nc2C(C#N)S(=O)(=O)c2ccc(C)cc2)CC1 (configuration not stated) | 7 | 3 | -35* | 15 | 5
O=C(COC(=O)c1ccc(O)cc1)Nc1ncc(Cl)cc1Cl | 7 | 5 | 1 | 15 | 8
CC(C)C[C@@H](CC#N)N1CCN(Cc2ccccc2)CCC1=O | 2 | 5 | -4 | 4 | .
COc1cccc(C(=O)c2c[nH]c(C(=O)NCCCN3CCOCC3)c2)c1 | 0 | -2 | 0 | 9 | 4
COc1ccc(C(=O)c2sc3nc(-c4ccc(OC)cc4)ccc3c2N)cc1 | -18 | -23 | -16 | -4 | -1
